Test results from article PMC5700166.

What was measured:
GST-Hu-p50 = GST-Hu-p50 (Homo sapiens, UniProt P19838 7-356); test: protein-binding microarray (PBM); PBM: ~300 nM protein, 6 mM HEPES pH 7.8, 80 mM KCl, 0.5 mM EDTA, 0.5 mM EGTA, 6% glycerol, 35 ng/ul poly-dIdC, 1% milk, 1 h, room temperature; Ap Aiptasia and Nv Nematostella (sea anemones) / Co Capsaspora / Aq Amphimedon (sponge) / Dm Drosophila / Hu human; RHD is the Rel homology domain; high values mean tight binding; settings: dsDNA, one strand shown
[1] = target: T1, GST-Nv-NF-kB (Ser allele) (Nematostella vectensis, UniProt A7UNT2 2-411); test: as above; settings: dsDNA, one strand shown
T1 sequence: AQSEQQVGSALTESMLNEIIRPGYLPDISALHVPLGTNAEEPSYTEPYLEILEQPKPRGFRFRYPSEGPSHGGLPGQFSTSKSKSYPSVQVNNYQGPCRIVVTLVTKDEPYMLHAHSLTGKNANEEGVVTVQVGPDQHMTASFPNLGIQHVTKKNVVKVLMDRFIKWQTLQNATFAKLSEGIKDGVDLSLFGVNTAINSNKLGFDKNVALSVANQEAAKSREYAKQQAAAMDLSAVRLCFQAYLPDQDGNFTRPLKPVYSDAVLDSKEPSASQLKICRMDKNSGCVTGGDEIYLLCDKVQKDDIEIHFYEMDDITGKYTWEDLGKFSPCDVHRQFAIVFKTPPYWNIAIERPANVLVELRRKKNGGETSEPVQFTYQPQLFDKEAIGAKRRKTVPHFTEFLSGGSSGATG

GST-Hu-p50, sequence (P19838 7-356): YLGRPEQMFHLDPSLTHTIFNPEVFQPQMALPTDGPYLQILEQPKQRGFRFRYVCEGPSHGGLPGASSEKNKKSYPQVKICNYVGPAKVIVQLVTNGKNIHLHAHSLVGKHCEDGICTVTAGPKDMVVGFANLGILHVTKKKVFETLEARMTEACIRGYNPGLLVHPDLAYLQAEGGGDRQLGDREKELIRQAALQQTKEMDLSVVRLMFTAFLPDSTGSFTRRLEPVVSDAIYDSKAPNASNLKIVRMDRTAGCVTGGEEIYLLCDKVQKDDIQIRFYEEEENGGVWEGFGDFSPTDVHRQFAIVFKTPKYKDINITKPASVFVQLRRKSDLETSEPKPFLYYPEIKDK

Sequence | binding signal (GST-Hu-p50) | binding signal [1]
CCGATTAACATCAGGGAAAAAAATGATGTTAATCGGGTCTTGATTCGCTTGACGCTGCTG | 4.58 z-score | 
CCGATTAACATCAAATTCCCTCGTGATGTTAATCGGGTCTTGATTCGCTTGACGCTGCTG | 3.62 z-score | 4.74 z-score
CCGATTAACATCAAACACCCCCCTGATGTTAATCGGGTCTTGATTCGCTTGACGCTGCTG | 4.57 z-score | 4.8 z-score
CCGATTAACATCACGTTTTTCCCTGATGTTAATCGGGTCTTGATTCGCTTGACGCTGCTG | 3.49 z-score | 
CCGATTAACATCAGGAAAAGTCCTGATGTTAATCGGGTCTTGATTCGCTTGACGCTGCTG | 1.57 z-score | 
CCGATTAACATCAGGGGTTCACCTGATGTTAATCGGGTCTTGATTCGCTTGACGCTGCTG | 3.78 z-score | 3.04 z-score
CCGATTAACATCACCGTTTAAGCTGATGTTAATCGGGTCTTGATTCGCTTGACGCTGCTG | 1.15 z-score | 
CCGATTAACATCAAATTTTTCCCTGATGTTAATCGGGTCTTGATTCGCTTGACGCTGCTG | 4.48 z-score | 
CCGATTAACATCACGGAAGTCCCTGATGTTAATCGGGTCTTGATTCGCTTGACGCTGCTG | 4.43 z-score | 5.32 z-score
CCGATTAACATCAGGGGAGAAAATGATGTTAATCGGGTCTTGATTCGCTTGACGCTGCTG | 4.88 z-score | 5.87 z-score
CCGATTAACATCAAAATCTTCCCTGATGTTAATCGGGTCTTGATTCGCTTGACGCTGCTG | 3.8 z-score | 6.32 z-score
CCGATTAACATCAGGGTATTCCATGATGTTAATCGGGTCTTGATTCGCTTGACGCTGCTG | 4.11 z-score | 4.16 z-score
CCGATTAACATCAGAACTTTCCCTGATGTTAATCGGGTCTTGATTCGCTTGACGCTGCTG | 4.94 z-score | 5.58 z-score
CCGATTAACATCAAGGACTTCCCTGATGTTAATCGGGTCTTGATTCGCTTGACGCTGCTG | 2.42 z-score | 2.77 z-score
CCGATTAACATCAGGAGTCTCCCTGATGTTAATCGGGTCTTGATTCGCTTGACGCTGCTG | 1.4 z-score | 1.4 z-score
CCGATTAACATCAAGGAAAGCCCTGATGTTAATCGGGTCTTGATTCGCTTGACGCTGCTG | 1.13 z-score | 
CCGATTAACATCAGGGAATTATATGATGTTAATCGGGTCTTGATTCGCTTGACGCTGCTG | 4.39 z-score | 5.77 z-score
CCGATTAACATCAGTATTCCCCATGATGTTAATCGGGTCTTGATTCGCTTGACGCTGCTG | 5.14 z-score | 
CCGATTAACATCACGTATTCCCCTGATGTTAATCGGGTCTTGATTCGCTTGACGCTGCTG | 5.15 z-score | 
CCGATTAACATCAGAATCTCCCATGATGTTAATCGGGTCTTGATTCGCTTGACGCTGCTG | 2.18 z-score | 1.67 z-score
CCGATTAACATCAAAATTTTCCTTGATGTTAATCGGGTCTTGATTCGCTTGACGCTGCTG | 1.03 z-score | 
CCGATTAACATCAAATAAATCCCTGATGTTAATCGGGTCTTGATTCGCTTGACGCTGCTG | 3.29 z-score | 3.53 z-score
CCGATTAACATCAAAAATTTACCTGATGTTAATCGGGTCTTGATTCGCTTGACGCTGCTG | 3.82 z-score | 6.08 z-score
CCGATTAACATCAATTTCCCATATGATGTTAATCGGGTCTTGATTCGCTTGACGCTGCTG | 3.09 z-score | 3.63 z-score
CCGATTAACATCAAATATACCCATGATGTTAATCGGGTCTTGATTCGCTTGACGCTGCTG | 1.83 z-score | 1.7 z-score

Sequence | binding signal (GST-Hu-p50) | binding signal [1]
CCGATTAACATCACATACCCCCCTGATGTTAATCGGGTCTTGATTCGCTTGACGCTGCTG | 3.68 z-score | 
CCGATTAACATCAGAATTACCCATGATGTTAATCGGGTCTTGATTCGCTTGACGCTGCTG | 2.83 z-score | 3.26 z-score
CCGATTAACATCAGGGGAACATATGATGTTAATCGGGTCTTGATTCGCTTGACGCTGCTG | 4.06 z-score | 
CCGATTAACATCAGGAAAAAACCTGATGTTAATCGGGTCTTGATTCGCTTGACGCTGCTG | 2.63 z-score | 
CCGATTAACATCACGGGGGGGACTGATGTTAATCGGGTCTTGATTCGCTTGACGCTGCTG | 4.37 z-score | 4.38 z-score
CCGATTAACATCAGAGTTTTCCCTGATGTTAATCGGGTCTTGATTCGCTTGACGCTGCTG | 3.99 z-score | 
CCGATTAACATCAATTTGGGAAATGATGTTAATCGGGTCTTGATTCGCTTGACGCTGCTG | 1.3 z-score | 2.36 z-score
CCGATTAACATCAGGGAAATAACTGATGTTAATCGGGTCTTGATTCGCTTGACGCTGCTG | 3.76 z-score | 4.37 z-score
CCGATTAACATCAAAAATTTCCGTGATGTTAATCGGGTCTTGATTCGCTTGACGCTGCTG | 1.34 z-score | 
CCGATTAACATCAACCTTTCCCCTGATGTTAATCGGGTCTTGATTCGCTTGACGCTGCTG | 4.06 z-score | 
CCGATTAACATCACCGTTTTCCCTGATGTTAATCGGGTCTTGATTCGCTTGACGCTGCTG | 3.18 z-score | 
CCGATTAACATCACGATTTTCCCTGATGTTAATCGGGTCTTGATTCGCTTGACGCTGCTG | 3.78 z-score | 
CCGATTAACATCAAAAAAATTTCTGATGTTAATCGGGTCTTGATTCGCTTGACGCTGCTG | 1.66 z-score | 1.35 z-score
CCGATTAACATCACGGTACGGGGTGATGTTAATCGGGTCTTGATTCGCTTGACGCTGCTG | 1.71 z-score | 1.3 z-score
CCGATTAACATCACGGAAAACCCTGATGTTAATCGGGTCTTGATTCGCTTGACGCTGCTG | 2.12 z-score | 1.92 z-score
CCGATTAACATCAGGGATTTCCATGATGTTAATCGGGTCTTGATTCGCTTGACGCTGCTG | 3.25 z-score | 2.71 z-score
CCGATTAACATCACCGGAATTCCTGATGTTAATCGGGTCTTGATTCGCTTGACGCTGCTG | 2.71 z-score | 1.56 z-score
CCGATTAACATCACGTTCCCCCCTGATGTTAATCGGGTCTTGATTCGCTTGACGCTGCTG | 5.15 z-score | 5.78 z-score
CCGATTAACATCATAAGGGGTGTTGATGTTAATCGGGTCTTGATTCGCTTGACGCTGCTG | 1.44 z-score | 1.09 z-score
CCGATTAACATCAGGGAGCTCCCTGATGTTAATCGGGTCTTGATTCGCTTGACGCTGCTG | 2.59 z-score | 1.82 z-score
CCGATTAACATCAGCTTGGGAAATGATGTTAATCGGGTCTTGATTCGCTTGACGCTGCTG | 1.1 z-score | 1.58 z-score
CCGATTAACATCAGGCTATCCCCTGATGTTAATCGGGTCTTGATTCGCTTGACGCTGCTG | 3.43 z-score | 3.73 z-score
CCGATTAACATCAGGGAATGCACTGATGTTAATCGGGTCTTGATTCGCTTGACGCTGCTG | 2.28 z-score | 2.1 z-score
CCGATTAACATCAGGGGGGGTTATGATGTTAATCGGGTCTTGATTCGCTTGACGCTGCTG | 4.91 z-score | 4.34 z-score
CCGATTAACATCAAATATTCCCATGATGTTAATCGGGTCTTGATTCGCTTGACGCTGCTG | 2.88 z-score | 4.14 z-score

Sequence | binding signal (GST-Hu-p50) | binding signal [1]
CCGATTAACATCACAAAATTTCCTGATGTTAATCGGGTCTTGATTCGCTTGACGCTGCTG | 1.41 z-score | 1.16 z-score
CCGATTAACATCAGGGGAGTAAATGATGTTAATCGGGTCTTGATTCGCTTGACGCTGCTG | 2.72 z-score | 3.92 z-score
CCGATTAACATCAGGGGGATCACTGATGTTAATCGGGTCTTGATTCGCTTGACGCTGCTG | 5.04 z-score | 5.27 z-score
CCGATTAACATCAGGGAACCCCATGATGTTAATCGGGTCTTGATTCGCTTGACGCTGCTG | 2.54 z-score | 1.33 z-score
CCGATTAACATCAATATACCCCCTGATGTTAATCGGGTCTTGATTCGCTTGACGCTGCTG | 4.42 z-score | 5.46 z-score
CCGATTAACATCAATGGGTTTTCTGATGTTAATCGGGTCTTGATTCGCTTGACGCTGCTG | 1.9 z-score | 2.25 z-score
CCGATTAACATCAGGGAATTGTATGATGTTAATCGGGTCTTGATTCGCTTGACGCTGCTG | 3.41 z-score | 4.84 z-score
CCGATTAACATCATGATGGGAAATGATGTTAATCGGGTCTTGATTCGCTTGACGCTGCTG | 2.02 z-score | 1.98 z-score
CCGATTAACATCAAATACTTCCCTGATGTTAATCGGGTCTTGATTCGCTTGACGCTGCTG | 1.98 z-score | 3.4 z-score
CCGATTAACATCACCTCCGTATCTGATGTTAATCGGGTCTTGATTCGCTTGACGCTGCTG | 1.28 z-score | 1.11 z-score
CCGATTAACATCACCCGTTTCCCTGATGTTAATCGGGTCTTGATTCGCTTGACGCTGCTG | 2.75 z-score | 4.29 z-score
CCGATTAACATCACGTAAATCCCTGATGTTAATCGGGTCTTGATTCGCTTGACGCTGCTG | 2.23 z-score | 2.27 z-score
CCGATTAACATCACGGCTTTCCCTGATGTTAATCGGGTCTTGATTCGCTTGACGCTGCTG | 2.19 z-score | 3.48 z-score
CCGATTAACATCAGGCTTTCCCATGATGTTAATCGGGTCTTGATTCGCTTGACGCTGCTG | 1.36 z-score | 1.98 z-score
CCGATTAACATCAAGTCCCCCAATGATGTTAATCGGGTCTTGATTCGCTTGACGCTGCTG | 4.25 z-score | 3.54 z-score
CCGATTAACATCAGGGAATTAGATGATGTTAATCGGGTCTTGATTCGCTTGACGCTGCTG | 2 z-score | 3.54 z-score
CCGATTAACATCAGGGATAACCCTGATGTTAATCGGGTCTTGATTCGCTTGACGCTGCTG | 2.62 z-score | 1.1 z-score
CCGATTAACATCATGGGGACGACTGATGTTAATCGGGTCTTGATTCGCTTGACGCTGCTG | 2.41 z-score | 2.44 z-score
CCGATTAACATCAGGAAAATACCTGATGTTAATCGGGTCTTGATTCGCTTGACGCTGCTG | 3.12 z-score | 3.24 z-score
CCGATTAACATCACCCAGGGAAATGATGTTAATCGGGTCTTGATTCGCTTGACGCTGCTG | 2.01 z-score | 1.97 z-score
CCGATTAACATCACGTAAACCCCTGATGTTAATCGGGTCTTGATTCGCTTGACGCTGCTG | 3.75 z-score | 2.13 z-score
CCGATTAACATCAAAAAACCGTTTGATGTTAATCGGGTCTTGATTCGCTTGACGCTGCTG | 1.52 z-score | 2.22 z-score
CCGATTAACATCAGCGAATTCCCTGATGTTAATCGGGTCTTGATTCGCTTGACGCTGCTG | 3.28 z-score | 4.46 z-score
CCGATTAACATCAGGGGATAAAATGATGTTAATCGGGTCTTGATTCGCTTGACGCTGCTG | 3.95 z-score | 6.05 z-score
CCGATTAACATCAGGACACCCCCTGATGTTAATCGGGTCTTGATTCGCTTGACGCTGCTG | 5.24 z-score | 3.79 z-score
